Results filed as inconclusive are left out. Calls of active or inactive are those of the source. The call rests on the fitted dose curve; in most records, active means well fitted cell-killing curve with a large enough effect; inconclusive means small, poorly fitted or top-dose-only effect, or effect the other way; inactive means flat fitted curve, though single readings scatter.
These molecules were tested on PA-1 (assay: Primary qHTS to identify gynecologic anti-cancer compounds using libraries of approved drugs and bioactive compounds (AID 1345084; further: nearly all actives have a fitted effect of over 55% in size)). Details: Gynecologic cancer cell panel viability, ATPlite luminescence, 48 h; series mostly up to 57.5 µM; activity change, negative = cytotoxicity: at the top concentration.
In short: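 Cell viability after 48 h drug treatment, ATPlite luminescence readout; five doses.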
`COc1ccc(NC(=O)c2ccc(-c3ccc(C(N)=O)cc3C)cc2)cc1N1CCN(C)CC1` was tested, and the “activity change, negative = cytotoxicity” value was 1.94% (inactive). For `Cc1cccc(-c2nn3c(c2-c2ccnc4ccc(C(N)=O)cc24)CCC3)n1`, the “activity change, negative = cytotoxicity” value was -6.3% (inactive). In the case of `CC1(C)CC[C@]2(C(=O)OC3OC(CO)C(O)C(O)C3O)CC[C@]3(C)C(=CCC4[C@@]5(C)C[C@@H](O)[C@H](OC6OC(C(=O)O)C(O)C(O)C6O)C(C)(C)C5CC[C@]43C)[C@@H]2C1` (some centres not stated), the activity change, negative = cytotoxicity is reported as 4.09% [at 11.6 µM] (inactive). With `O=C(NCC(=O)N1CCCC1)Nc1ccc2ccccc2c1` the “activity change, negative = cytotoxicity” value was 35.7% (inactive). `O=C(c1c2ccccc2cc2ccccc12)N1CCC(N2CCC[C@@H](C(=O)N3CCOCC3)C2)CC1` was tested, and the “activity change, negative = cytotoxicity” value was -1.46% (inactive). With `CC(C)c1ccc2c(c1)C(O)CC1C(C)(CO)CCCC21C` (configuration not stated) the “activity change, negative = cytotoxicity” value was 25.8% (inactive). With `C=CCc1cc(OC)c(OC(C)C(O)c2ccc(O)c(OC)c2)c(OC)c1` (configuration not stated) the “activity change, negative = cytotoxicity” value was 13.8% [at 38.5 µM] (inactive). `COc1cc(O)cc(O[C@@H]2O[C@H](CO)[C@@H](O[C@@H]3OC[C@](O)(CO)[C@H]3O)[C@H](O)[C@H]2O)c1OC` was tested, and the “activity change, negative = cytotoxicity” value was -0.489% [at 25.3 µM] (inactive). For `CC1(C)COC(=O)[C@@H]1O[C@@H]1O[C@H](CO)[C@@H](O)[C@H](O)[C@H]1O`, the “activity change, negative = cytotoxicity” value was 13.6% (inactive). With `C[C@@H]1O[C@@H](O[C@H]2[C@@H]3C=CO[C@@H](O[C@@H]4O[C@H](CO)[C@@H](O)[C@H](O)[C@H]4O)[C@@H]3[C@@]3(CO)O[C@@H]23)[C@H](O)[C@H](O)[C@H]1OC(=O)/C=C/c1ccc(O)cc1` the “activity change, negative = cytotoxicity” value was -2.46% [at 25.3 µM] (inactive). With `Cc1c(NC(=O)N2CCOCC2)ccc2c1c1ccccc1n2C(C)C` the “activity change, negative = cytotoxicity” value was 7.42% (inactive). With `COC(=O)C1=COC(OC2OC(CO)C(O)C(O)C2O)C2C(COC(=O)/C=C/c3ccc(O)c(O)c3)C(O)C(O)C12` (configuration not stated) the “activity change, negative = cytotoxicity” value was -4.02% [at 25.3 µM] (inactive).

From PubChem BioAssay (NCATS)
On the % scale 0 is the no-effect control and ±100 the full control effect.
